SW480 rerep: inducers of DNA re-replication in SW480 colon cancer cells. AID 624297. SW480 DNA re-replication, Hoechst DNA content imaging, 48 h. 1.8% of 340,000 active. Potency, µM (top dose mostly 46.1 µM), for inactives: at the highest dose re-replication activation, actives largely listed as activators; also: % of control where 0% means no effect; nearly all actives have a fitted effect of over 55% in size
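250 cells/well; 23 nL cpd via pin tool; 48 hr, 37 C, 5% CO2; Hoechst 40 min; imager read of total nuclear intensity, ex 405/em 500-530 nm.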
KB-V1 MDR tox: KB-V1 MDR subline cytotoxicity. AID 1347076. Potency, µM (doses to about 46.1 µM), actives largely listed as cytotoxic. KB-V1 MDR cells viability, CellTiter-Glo, 72 h. 3.4% of 400,000 active; also: % is scaled to controls: 0 for no effect and ±100 for the full control effect; nearly all actives have a fitted effect of over 60% in size
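Following 72 h at 37 degrees C with compound, KB-V1 cell viability was read by CellTiter-Glo luminescence, medium being phenol-red-free DMEM plus 10% FBS; concentration-response parameters came from normalized, curve-fitted qHTS data.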
HT1080 IDH1KD tx: kills HT-1080 cells with IDH1 knockdown; HT-1080 IDH1 knockdown viability, ATP luminescence, 48 h; Potency, µM (series often up to 46.1 µM), for the others: top-dose activity, negative = toxicity, actives largely listed as cytotoxic; 2% of 360,000 active; AID 686971;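 also: 0% = DMSO wells and -100% = cell-free medium wells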
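Viability of IDH1-knockdown HT-1080 fibrosarcoma cells was assessed by CellTiter-Glo after 48 h at 37 °C with titrated compound; concentration-effect curves were classified by fit quality and response size.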
HT1080-NT tox: kills 2HG-producing HT-1080-NT fibrosarcoma cells | HT-1080-NT fibrosarcoma viability, CellTiter-Glo ATP luminescence, 48 h | Potency, µM (top dose mostly 46.1 µM), for the others: top-dose activity, negative = less viability, actives largely listed as cytotoxic | 1.6% of 360,000 active | AID 686970;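 also: NT is the 2HG producing partner of a matched IDH1 knockdown line; 0% = DMSO-treated cells and -100% = media-only wells without cells; nearly all actives have a fitted effect of over 55% in size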
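Toxicity toward the 2HG-producing NT line was scored as %Activity, normalised to DMSO and no-cell wells, from CellTiter-Glo luminescence after 48 hours' treatment.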
MCF10A rereplic: induces DNA re-replication in MCF 10a normal breast cells | MCF 10A DNA re-replication, Hoechst nuclear intensity, 48 h | Potency, µM (top dose mostly 46.1 µM), for inactives: at the highest dose activity, positive = re-replication, hits mostly activators | 2.9% of 350,000 active | AID 624296; also: % of control where 0% means no effect; nearly all actives have a fitted effect of over 50% in size
KB-3-1 tox: KB-3-1 parental cell cytotoxicity. AID 1347075. Potency, µM (doses to about 46.1 µM), usual class: cytotoxic. 1.4% of 400,000 active. KB-3-1 viability, CellTiter-Glo ATP luminescence, 72 h; also: % is scaled to controls: 0 for no effect and ±100 for the full control effect; nearly all actives have a fitted effect of over 60% in size
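KB-3-1 cells, DMEM (no phenol red) + 10% FBS; compound by pin transfer, 72 h, 37 °C. Readout: CellTiter-Glo luminescence after 10 min. Data normalized, curve-fitted.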
* hit, by the source's call; i = inactive; ? = inconclusive; nt = not tested or not shown; [ ] = dose if it differs, or a comment. Hits are enriched below; roughly 7.9% of the tested compounds scored in any of these assays. Calls follow the shape of the dose curve; as a rule, active = well fitted curve in the direction sought with a large enough effect; inconclusive = small, poorly fitted or top-dose-only effect, or another doubt; inactive = no such curve, though single readings can be large; an effect the other way counts as inactive or inconclusive. Potency is read from the fitted curve at half-maximal effect.

SMILES	SW480 rerep	KB-V1 MDR tox	HT1080 IDH1KD tx	HT1080-NT tox	MCF10A rereplic	KB-3-1 tox
CC(/C=N/NC(=O)Cc1cccn1C)=C\c1ccccc1	-2%	16µM*	23%	24%	3%	i
CCN(Cc1ccccc1)Cc1ccc(OCc2ccccc2)cc1	0%	i	0%	-1%	0%	i
CCOCCCNC(=S)NNC(=O)CCn1nc(C)c(Br)c1C	?	15µM*	2.5µM*	0.89µM*	0%	i
O=C(NCc1ccco1)c1cccc2c1C(=O)c1ccc(/C=C/c3ccccc3)cc1S2(=O)=O	?	i	?	?	9.2µM*	?
NC(N)=N/N=C/c1ccc(OCc2ccccc2Cl)cc1	13µM*	i	16µM*	13µM*	-1%	?
N#Cc1ccccc1S(=O)(=O)N1CCN(Cc2cc3c(cc2Br)OCCO3)CC1	nt	?	-18%	0%	nt	i
Cc1cccc(N2CCN(C(=O)CCNC(=O)Cn3ccc4ccccc4c3=O)CC2)c1C	2%	21µM*	1%	0%	1%	i
COc1cc(OC)cc(-c2nc3n(n2)C(c2ccccc2)C(C(N)=O)=C(C)N3)c1 (stereo not given)	nt	i	nt	nt	nt	i
CC(C)C(=O)N1CCN(c2ccc([N+](=O)[O-])cc2Cl)CC1	-6%	21µM*	8%	2%	-4%	i
Cc1cc(NC(=O)c2noc3c2CCCC3)nn1Cc1ccc(Cl)cc1	17%	18µM*	-10%	-15%	-6%	?
CCOc1ccc(NC(=O)CCN2CCN(c3ccccc3OC)CC2)cc1	1%	i	-4%	0%	-12%	i
Cc1ccccc1-c1cccc([C@@H]2C[C@H]3[C@H](CON3C)CN2S(=O)(=O)c2ccccc2C)c1	2%	i	-2%	-10%	-3%	i
O=C(CN1C(=O)COc2ccccc21)N(Cc1ccccc1)Cc1ccccn1	1%	15µM*	2%	3%	-3%	i
COc1ccc(C(=O)CCN(C)C)c2ccccc12	nt	i	nt	nt	nt	i
COc1ccc2c(CNCc3cccs3)c(C(=O)O)n(Cc3ccc(F)cc3Cl)c2c1	nt	?	nt	nt	nt	i
CCC(c1nnnn1-c1ccc2c(c1)OCCO2)N1CCN(c2ccc(F)cc2)CC1 (stereo not given)	nt	10µM*	?	-12%	nt	?
CCCOc1ccc(CNC(=O)c2ccc(C)c(-n3c(C)nc4cccnc43)c2)cc1	nt	i	nt	nt	nt	i
CCOc1ccc(NC(=O)c2sc3nc4n(c(=O)c3c2C)CCCC4)cc1	nt	i	nt	nt	nt	i
COc1ccc(Nc2nc(-c3ccccc3)nc3ccccc23)cc1	0%	?	?	?	16%	?
Cc1ccc(C)c(NC(=O)CSc2nnc(-c3ccccc3)o2)c1	-9%	i	25%	13%	-4%	i
COc1ccc(-n2nnnc2SCC(=O)c2ccc3c(c2)OCCO3)c(OC)c1	2%	9.2µM*	23%	7%	-1%	i
CCOCCCn1c(SCC(=O)/C(C#N)=C(\C)N)nc2ccccc2c1=O	-8%	8.2µM*	2%	2%	-7%	i
CCc1cccc(NC(=O)Cn2nc(-c3cc(C)ccc3C)ccc2=O)c1	nt	i	nt	nt	nt	i
O=C(CCl)N(C/C=C/c1ccccc1)c1ccc2c(c1)OCCO2	?	i	?	10µM*	?	i
